Reference: PubChem BioAssay (NCI)
This is part of a sample that, as a whole, favours compounds with a hit. Of some 83,000 tested, about 20% had one in any assay.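 Each cell line was grown in a 96-well plate and treated with one concentration of compound for 48 hours. Values below 10 were considered active.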 Calls of active or inactive are those of the source.

Each molecule was assayed on HL-60(TB) leukemia (assay: NCI-60 one-dose screen, 48 h (100 = growth as untreated, 0 = no growth, -100 = all killed)). Conditions: 10 µM unless noted.
With CC(CC(=O)c1ccccc1)c1ccccc1 (stereo not given) the growth was 102% (inactive).
For COc1ccc2c(c1)c(=O)oc1c(C)c(OCC(C)=O)ccc12, the growth was 110% (inactive).
In the case of CC[C@]1(O)C[C@@H]2CN(CCc3c([nH]c4ccccc34)[C@@](C(=O)OC)(c3cc4c(cc3OC)N(C)[C@H]3[C@@](O)(C(=O)OC)[C@H](OC(C)=O)[C@]5(CC)C=CCN6CC[C@]43[C@@H]65)C2)C1, the growth is reported as -7.59% (active).
Nc1nnc(-c2ccc3ccccc3c2O)o1 was tested, and the growth was 102% (inactive).
O=C(Cc1ccc(/C=C/C(=O)c2nccs2)cc1)Nc1ccccc1 was tested, and the growth was 75% (inactive).
For CCOC(=O)c1c(C)nc2c(c1N)CC(=O)N2Cc1ccc(OC)cc1, the growth was 110% (inactive).
In the case of CCOC(=O)C1=C(C)NC(C)=C(C(=O)OCC)C1c1cc(Br)c(O)c(OC)c1, the growth is reported as 6.74% (active).
In the case of Cc1cc(N2CCOCC2)nc(NCc2cc(Nc3ccnc4cc(Cl)ccc34)ccc2F)n1, the growth is reported as -54.2% (active).
COc1ccccc1/C=C/C(=O)Nc1ccc(F)cc1 was tested, and the growth was 86.3% (inactive).
With C/C(=C(/c1ccc(Cl)cc1)c1ccc(OCCCN(C)C)cc1)c1ccc(Cl)cc1 the growth was 72.9% (inactive).
With COc1ccc2c(c1)O/C(=C\c1cccc(OCC(=O)Nc3nc4c(s3)CCCC4)c1)C2=O the growth was 27.4% (inactive).
For COc1cc(NC(=O)C2=C(N3CCOCC3)/C(=C/c3ccc(Cl)cc3)CC2)cc(OC)c1OC, the growth was 21.6% (inactive).
With O=C(Oc1ccccc1)c1ccccc1Cl the growth was 76.4% (inactive).
For O=C(CCl)N(c1ccccc1)c1ccccc1, the growth was 101% (inactive).
For N#Cc1cnc2ccc(NCc3cnc[nH]3)cc2c1Nc1ccc(F)c(Cl)c1, the growth was 79.4% (inactive).
In the case of O=C(NCCCNC(=O)OCc1ccc2cccc(O)c2n1)OCc1ccc2cccc(O)c2n1, the growth is reported as 45.5% (inactive).
With CCOc1nc(-c2ccccc2)cc2c(O)c(C(=O)NC(C)C)[nH]c(=O)c12 the growth was 168% (inactive).
COc1cc2c(cc1OCCCCn1c(-c3cc(=O)c4ccccc4o3)nc3ccccc31)N=C[C@@H]1CCCN1C2=O was tested, and the growth was 91.2% (inactive).
With CCN(CC)c1ccc(N=C2C=CC(=O)C=C2NC(C)=O)cc1 the growth was 55.3% (inactive).
For Cc1ccccc1Nc1n[nH]c(Cc2ccccc2)n1, the growth was 66.9% (inactive).
For COc1ccc(/C=C/c2ccc3ccccc3n2)c(OC)c1, the growth was 40.7% (inactive).
With CCC[S@](=O)c1ccc2nc(NC(=O)OC)[nH]c2c1 the growth was 77.1% (inactive).
With COCc1nc(NS(=O)(=O)c2ccc(N)cc2)nc(C)c1Br the growth was 114% (inactive).
For CNCc1ccccc1CN(CC(=O)Nc1ccc2c(c1)CC1(C2)C(=O)Nc2ncccc21)C(=O)C(C)(C)C (stereo not given), the growth was 100% (inactive).
In the case of NS(=O)(=O)c1ccc(CCn2c(SCC(=O)c3ccc(Cl)cc3)nc3ccccc3c2=O)cc1, the growth is reported as 95.5% (inactive).
O=c1oc2c(cc1-c1ccccc1)c[n+]([O-])c1ccccc21 was tested, and the growth was 97.7% (inactive).
In the case of COc1ccc(/C=C/C(=O)c2ccc(NC(=O)CN3CCN(c4cc5c(cc4F)c(=O)c(C(=O)O)cn5C4CC4)CC3)cc2)cc1, the growth is reported as 123% (inactive).
For Cc1cc(NCc2cc(Nc3ccnc4cc(Cl)ccc34)ccc2F)nc(Cl)n1, the growth was 22.9% (inactive).
For CN1CCN(c2ccc(C(=O)Nc3n[nH]c4ccc(Cc5cc(F)cc(F)c5)cc34)c(NC3CCOCC3)c2)CC1, the growth was -57.1% (active).
In the case of Cc1c(N(C)CS(=O)(=O)O)c(=O)n(-c2ccccc2)n1C, the growth is reported as 96% (inactive).
In the case of Cc1nn(CCO)c(C)c1N=[N+]([O-])c1c(C)nn(CCO)c1C, the growth is reported as -45.8% (active).
In the case of C[C@]12O[C@H]1[C@H](O)c1c(cc(O)c3c1C(=O)c1cccc(O)c1-3)C2=O, the growth is reported as 100% (inactive).
C=C1C(=O)O[C@H]2[C@H]1CC/C(COC(=O)C(C)c1ccc(CC(C)C)cc1)=C\CC[C@@]1(C)O[C@@H]21 (stereo not given in full) was tested, and the growth was -9.46% (active).
With Nc1nc(Nc2ccc(Cl)cc2)nn1S(=O)(=O)c1ccc(-c2ccc(F)cc2)cc1 the growth was 110% (inactive).
With COC12C=C/C(=C(/C(=O)OCc3ccccn3)C(=O)CCCCCCCCC3(OC)C=C/C(=C(/C(=O)OCc4ccccn4)C(=O)CCCCCCCC1)O3)O2 the growth was -19% (active).
O=C(COc1ccc(/C=C2\CSc3ccccc3C2=O)cc1)Nc1nccs1 was tested, and the growth was -22.4% (active).
In the case of CC12CCC3C(CCC4CC(O)CCC43C)C1C/C(=C/O)C(=O)O2 (stereo not given), the growth is reported as 107% (inactive).
Cc1cc(C)c2c(=O)[nH]c(SCC(=O)Nc3cccc(S(=O)(=O)N(C)C)c3)nc2n1 was tested, and the growth was 97.2% (inactive).
CC/C(C)=C(\C)C(=O)O was tested, and the growth was 100% (inactive).
For CN(C)S(=O)(=O)Oc1ccc(-c2sc3cc(OS(=O)(=O)N(C)C)ccc3c2C(=O)c2ccc(OCCN3CCCCC3)cc2)cc1, the growth was 53.2% (inactive).
